# D1 PAM: human D1 dopamine receptor positive modulation; actives 0.036% (n = 360,000); AID 504651; potentiation, % at 10 µM; P21728; HEK293 TREx D1 cells, calcium flux, dopamine EC20 potentiation; in the data active = potentiation above about 30%; note: 0% is about no effect
# Target sequence (P21728 whole entry, looked up): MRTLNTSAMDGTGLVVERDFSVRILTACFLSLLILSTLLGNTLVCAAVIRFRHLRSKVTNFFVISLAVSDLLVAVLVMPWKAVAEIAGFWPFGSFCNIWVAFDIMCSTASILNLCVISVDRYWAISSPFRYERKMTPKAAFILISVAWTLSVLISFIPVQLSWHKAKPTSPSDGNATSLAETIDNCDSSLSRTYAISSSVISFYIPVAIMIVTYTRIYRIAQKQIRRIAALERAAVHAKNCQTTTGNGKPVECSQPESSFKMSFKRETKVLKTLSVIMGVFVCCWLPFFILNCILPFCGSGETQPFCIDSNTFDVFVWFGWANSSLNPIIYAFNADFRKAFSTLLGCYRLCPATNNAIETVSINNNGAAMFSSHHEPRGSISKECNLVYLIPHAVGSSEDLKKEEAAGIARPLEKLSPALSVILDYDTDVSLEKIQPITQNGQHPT
# TRHR PAM: TRH receptor (human) allosteric enhancement; P34981; TRHR cells, fluo-8 calcium fluorescence, EC20 TRH enhancement; enhancement, % at 2 µM; actives 0.66% (n = 360,000); AID 493056; in the data active = enhancement above about 30%; note: 0% is about no effect
#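 TRHR-expressing cells loaded with fluo-8 calcium dye were read kinetically (ex 480/em 530) during compound addition, then stimulated with an EC20 of TRH (10 nM final). Enhancement of the Gq-mediated intracellular calcium response was scored.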
# D1 antagonist: blocks dopamine activation of the human D1 receptor; P21728; HEK293 TREx D1 cells, calcium flux, dopamine EC80; hits give low values; activity change, negative = inhibition, % at 10 µM; actives 3.2% (n = 360,000); AID 504652; in the data active = activity change below about -30%; note: % is set by controls: 0 for no effect and ±100 for the full control effect
#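 Compound effects on dopamine-evoked calcium signalling were measured in tetracycline-induced HEK293 Trex D1 cells. Dopamine at EC80 followed a 180 s compound pre-read, and fluorescence was tracked kinetically for 180 s more.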
# TRHR ag: activates the human TRH receptor | actives 0.18% (n = 360,000) | AID 493084 | TRHR cells, calcium flux fluo-8, FDSS agonist mode | activation, % at 2 µM; note: 0% is about no effect
#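 Agonist-mode FDSS calcium read (Ex 480/Em 530, 1 s cycles) in 1536-well TRHR cells with fluo-8 dye, after 10-cycle baseline and 23 nL compound addition; TRH at EC20 (10 nM final) added afterwards for the enhancer phase.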
# D1 ag: agonists of human D1 dopamine receptor. P21728. HEK293 T-REx D1 cells, calcium flux, agonist mode. activation, % at 2 µM. actives 1% (n = 360,000); note: 0% is about no effect
#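 Tetracycline-induced HEK293 TREx D1 cells, force-coupled to calcium signalling, were dye-loaded with a no-wash calcium kit. Compound was pin-added after a 10 s baseline. Fluorescence was read kinetically at 1 cycle/s for 180 s, with calcium rises flagged as agonism.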
# * hit, by the source's call; . = no result shown. In the library only some 4.7% were active in any assay of this set; here they are far more common. Cut-off read from the data, not from the text of the source, unless noted: active = activation above about 30%; inactive = the rest.
SMILES,D1 PAM,TRHR PAM,D1 antagonist,TRHR ag,D1 ag
O=C(COC(=O)c1cc(=O)[nH]c2ccccc12)Nc1nccs1,-4,27,-25,0,1
CCN(CC)c1ccc(S(=O)(=O)Nc2cc(Cl)ccc2Cl)cc1NC(=S)NC(=O)C1CCCC1,-5,-4,-32*,0,2
COc1ccc(NS(=O)(=O)c2ccc(OC)c(NC(=O)CCC3CCCCC3)c2)cc1,-4,13,-35*,0,5
Cc1ccccc1OC(C)C(=O)N1CCC(Cc2ccccc2)CC1 (stereo not drawn),-2,-5,-47*,0,13
COc1ccc(OCCSc2nnc(Cc3cccc4ccccc34)n2N)cc1,-2,-3,-20,0,3
CC(=O)N1CC(C)Sc2ccc(S(=O)(=O)NCc3ccc(F)cc3)cc21 (stereo not drawn),-2,2,-37*,0,11
Cc1ccc(S(=O)(=O)c2c(Nc3cc(F)ccc3F)sc(C(=O)c3ccc(F)cc3)c2N)cc1,4,-8,-69*,7,57*
CCOc1cc(-c2ccc(OC(=O)c3ccc(C)cc3)c(OC)c2)cc(=O)c2c(C)oc(C)c12,1,9,17,0,7
COc1cc(NC(=O)C/C(C)=N/NC(=O)c2ccccn2)c(OC)cc1Cl,20,1,3,0,1
COc1ccc(Cc2nc3ccc(C(=O)NCCCN4CCN(C)CC4)cc3o2)cc1,-3,6,-11,0,7
Cc1ccc(NS(=O)(=O)c2ccc3nc(-c4ccccc4)[nH]c3c2)cc1Cl,-4,10,-14,-1,19
C=CCn1c(SCC(=O)Nc2ccc(OC)cc2)nnc1-c1cnccn1,32*,7,-9,0,1
N#Cc1nc(Nc2cccc([N+](=O)[O-])c2)nc(NC2CCCC2)n1,-5,-2,-18,0,8
Cc1cc(C)n(CCNC(=O)c2cc(COc3c(F)cccc3F)on2)n1,5,-2,9,0,4
Cc1ccc(S(=O)(=O)N(C)C)cc1NC(=S)NC(C)CCC(C)C (stereo not drawn),-4,-5,-59*,1,12
CC(=O)N1c2ccc(S(=O)(=O)NCc3ccc(Cl)cc3)cc2CC1C (stereo not drawn),-5,-1,-32*,0,8
CCOC(=O)Cn1nnnc1CN1CCN(c2ccc(OC)cc2)CC1,-3,34*,-2,1,4
O=C1CC(=O)Nc2cc(S(=O)(=O)Nc3cccc(Br)c3)ccc2N1,0,-9,-7,2,3
O=S(=O)(Nc1nc(-c2ccccc2)cs1)c1cccc(C(F)(F)F)c1,-7,-2,-14,-2,8
Cc1ccccc1NC(=O)Cc1nc(COC(=O)C(NC(=O)c2ccccc2C)C(C)C)cs1 (stereo not drawn),-7,2,3,0,4
COc1ccc(CNc2oc(-c3ccc(COc4ccc(Cl)cc4)o3)nc2C#N)cc1,1,-1,-7,0,4
COc1ccc(CCNC(=O)Cn2cnc3sc(C)c(-c4ccc(F)cc4)c3c2=O)cc1OC,-6,-13,.,5,34*
COc1ccccc1CNC(=O)c1ccc2c(c1)N(Cc1c(F)cccc1Cl)C(=O)CS2,-1,-4,4,1,1
Cc1ccc(OC(=O)c2cccc(C(=O)Oc3ccc(C)cc3)n2)cc1,0,-4,-17,1,1
N#CC1=C(SCC(=O)c2ccccc2)NC2=C(C(=O)CCC2)C1c1ccco1 (stereo not drawn),-11,-4,-44*,-1,14
COc1ccccc1C(=O)NCC(=O)NCCc1ccc(Cl)cc1,-6,-1,-5,0,0
Cc1ccc2cc(CCNS(=O)(=O)c3ccc(Cl)cc3)c(=O)[nH]c2c1C,-6,-6,-37*,0,-2
CCOCCCNC(=O)C(NC(=O)Cc1cccs1)c1ccc(C)cc1 (stereo not drawn),-3,-3,-44*,-1,1
Fc1ccc(C2=CC(c3ccc(Br)o3)n3ncnc3N2)cc1 (stereo not drawn),2,-2,-22,4,7
Cc1cccc(NC(=O)Nc2ccc3c(c2)CCC3)c1,-5,1,-30*,1,12
